Measurements taken from PubChem BioAssay (NCATS).
Where “and” joins values, the source holds several entries; their conditions need not be identical. Equal values may be shown once. Results filed as inconclusive are left out. Calls of active or inactive are those of the source. Calls come from the whole dose curve; as a rule, active = well fitted curve in the direction sought with a large enough effect; inconclusive = small, poorly fitted or top-dose-only effect, or another doubt; inactive = no such curve, though single readings can be large; an effect the other way counts as inactive or inconclusive.

Tests used:
MCC-13 = assay: qHTS assay to identify novel small-molecules to repurpose for Merkel cell carcinoma treatment (AID 1296009); settings: MCC and control cell lines, CellTiter-Glo viability, 72 h; series mostly up to 46 µM; note: nearly all actives have a fitted effect of over 60% in size
In short: (§1)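 qHTS format: cells treated with library compounds in DMSO across 8 (NPC) or 11 (MIPE) concentrations. Readout after 72 hr at 37 degree celsius was CellTiter-Glo luminescence.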

MCC-26 = assay: as above; settings: MCC and control cell lines, CellTiter-Glo viability, 72 h; series mostly up to 46 µM
In short: as §1

MKL-1 = assay: as above; settings: MCC and control cell lines, CellTiter-Glo viability, 72 h; series mostly up to 46 µM
In short: as §1

MKL-2 = assay: as above; settings: MCC and control cell lines, CellTiter-Glo viability, 72 h; series mostly up to 46 µM
In short: as §1

NIH3T3 = assay: as above; settings: MCC and control cell lines, CellTiter-Glo viability, 72 h; at 44.8 µM (top of the series) unless noted
In short: as §1

UISO = assay: as above; settings: MCC and control cell lines, CellTiter-Glo viability, 72 h; series mostly up to 46 µM
In short: as §1

WaGa = assay: as above; settings: MCC and control cell lines, CellTiter-Glo viability, 72 h; series mostly up to 46 µM
In short: as §1

C33A = assay: Primary qHTS to identify gynecologic anti-cancer compounds using libraries of approved drugs and bioactive compounds (AID 1345084); settings: Gynecologic cancer cell panel viability, ATPlite luminescence, 48 h; series mostly up to 57.5 µM; note: nearly all actives have a fitted effect of over 55% in size
In short: (§2)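 ATP-based viability (ATPlite), 1,000 cells/well, 16 h pre-incubation, 48 h compound at 37 C, 5% CO2, 15 min RT before read.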

CAOV3 = assay: as above; settings: Gynecologic cancer cell panel viability, ATPlite luminescence, 48 h; series mostly up to 57.5 µM
In short: as §2

CASKI = assay: as above; settings: Gynecologic cancer cell panel viability, ATPlite luminescence, 48 h; series mostly up to 57.5 µM
In short: as §2

Es-2 = assay: as above; settings: Gynecologic cancer cell panel viability, ATPlite luminescence, 48 h; series mostly up to 57.5 µM
In short: as §2

HeLa = assay: as above; settings: Gynecologic cancer cell panel viability, ATPlite luminescence, 48 h; series mostly up to 57.5 µM
In short: as §2

Hek293T = assay: as above; settings: Gynecologic cancer cell panel viability, ATPlite luminescence, 48 h, control line for the selectivity index; series mostly up to 57.5 µM
In short: as §2

JEG-3 = assay: as above; settings: Gynecologic cancer cell panel viability, ATPlite luminescence, 48 h; series mostly up to 57.5 µM
In short: as §2

OV90 = assay: as above; settings: Gynecologic cancer cell panel viability, ATPlite luminescence, 48 h; series mostly up to 57.5 µM
In short: as §2

PA-1 = assay: as above; settings: Gynecologic cancer cell panel viability, ATPlite luminescence, 48 h; series mostly up to 57.5 µM
In short: as §2

SKOV3 = assay: as above; settings: Gynecologic cancer cell panel viability, ATPlite luminescence, 48 h; series mostly up to 57.5 µM
In short: as §2

Tov-21-G = assay: as above; settings: Gynecologic cancer cell panel viability, ATPlite luminescence, 48 h; series mostly up to 57.5 µM
In short: as §2

Tov112D = assay: as above; settings: Gynecologic cancer cell panel viability, ATPlite luminescence, 48 h; series mostly up to 57.5 µM
In short: as §2

[1] = Drug repurposing screens with cells derived from glioblastoma tumor samples (AID 1345199); settings: GBM patient neurospheres viability, ATP luminescence, 48 h; note: nearly all actives have a fitted effect of over 40% in size
In short: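 Four patient lines of CD133+ GBM neurospheres were screened at several concentrations; hits were retested in those lines plus three slower-growing GBM lines, using 48-hour treatment and ATP-based viability.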

[2] = at 20 µM (top of the series), tumour line C
[3] = at 21.2 µM (top of the series), tumour line B
[4] = at 21.2 µM (top of the series), tumour line D
[5] = at 21.3 µM (top of the series), tumour line A
[6] = at 45.9 µM (top of the series), tumour line B
[7] = at 45.9 µM (top of the series), tumour line D
[8] = at 46.1 µM (top of the series), tumour line C
[9] = at 46 µM (top of the series), tumour line A
% is set by controls: 0 for no effect and ±100 for the full control effect.

CC(=O)CCC(=O)O
inactive: Potency (MCC-13) | Potency (MCC-26) | Potency (MKL-1) | Potency (MKL-2) | outcome (NIH3T3) | Potency (UISO) | Potency (WaGa) | Potency (C33A) | Potency (CAOV3) | Potency (CASKI) | Potency (Es-2) | Potency (HeLa) | Potency (Hek293T) | Potency (JEG-3) | Potency (OV90) | Potency (PA-1) | Potency (SKOV3) | Potency (Tov-21-G) | Potency (Tov112D)

NS(=O)(=O)c1cc2c(cc1C(F)(F)F)NC(Cc1ccccc1)NS2(=O)=O (centres undefined)
inactive: Potency (MCC-13) | Potency (MCC-26) | Potency (MKL-1) | Potency (MKL-2) | outcome (NIH3T3) | Potency (UISO) | Potency (WaGa) | Potency (C33A) | Potency (CAOV3) | Potency (CASKI) | Potency (Es-2) | Potency (HeLa) | Potency (Hek293T) | Potency (JEG-3) | Potency (PA-1) | Potency (SKOV3) | Potency (Tov-21-G) | Potency (Tov112D) | activity, negative = cell killing [1, 2] -4.97% | activity, negative = cell killing [1, 3] -2.05% | activity, negative = cell killing [1, 4] -0.808% | activity, negative = cell killing [1, 5] -15.9%

CN1[C@@H]2CC[C@H]1CC(OC(=O)C(O)c1ccccc1)C2 (some centres undefined)
inactive: Potency (MCC-13) | Potency (MCC-26) | Potency (MKL-1) | Potency (MKL-2) | outcome (NIH3T3) | Potency (UISO) | Potency (WaGa) | Potency (C33A) | Potency (CAOV3) | Potency (CASKI) | Potency (Es-2) | Potency (HeLa) | Potency (Hek293T) | Potency (JEG-3) | Potency (OV90) | Potency (PA-1) | Potency (SKOV3) | Potency (Tov-21-G) | Potency (Tov112D) | activity, negative = cell killing [1, 6] -0.798% and -13.6% and 4.01% | activity, negative = cell killing [1, 7] -19% and -5.08% and -5.73% | activity, negative = cell killing [1, 8] 11.2% and -12.9% and 5.16%

O=C(O)c1ccccn1
inactive: Potency (MCC-13) | Potency (MCC-26) | Potency (MKL-1) | Potency (MKL-2) | outcome (NIH3T3) | Potency (UISO) | Potency (WaGa) | Potency (C33A) | Potency (CAOV3) | Potency (CASKI) | Potency (Es-2) | Potency (HeLa) | Potency (Hek293T) | Potency (JEG-3) | Potency (OV90) | Potency (PA-1) | Potency (Tov-21-G) | Potency (Tov112D) | activity, negative = cell killing [1, 6] -12% | activity, negative = cell killing [1, 7] -3.68% | activity, negative = cell killing [1, 9] -22.3% | activity, negative = cell killing [1, 8] 1.95%

CCN(CC)CCNC(=O)c1cc(Cl)c(N)cc1OC
inactive: Potency (MCC-13) | Potency (MCC-26) | Potency (MKL-1) | Potency (MKL-2) | outcome (NIH3T3) | Potency (UISO) | Potency (WaGa) | Potency (C33A) | Potency (CAOV3) | Potency (CASKI) | Potency (Es-2) | Potency (HeLa) | Potency (Hek293T) | Potency (JEG-3) | Potency (OV90) | Potency (PA-1) | Potency (SKOV3) | Potency (Tov-21-G) | Potency (Tov112D) | activity, negative = cell killing [1, 6] -15.5% | activity, negative = cell killing [1, 7] -19.3% | activity, negative = cell killing [1, 8] 6.62%

O=C(Oc1ccccc1C(=O)O)c1ccccc1O
inactive: Potency (MCC-13) | Potency (MCC-26) | Potency (MKL-1) | Potency (MKL-2) | outcome (NIH3T3) | Potency (UISO) | Potency (WaGa) | Potency (C33A) | Potency (CAOV3) | Potency (CASKI) | Potency (Es-2) | Potency (HeLa) | Potency (Hek293T) | Potency (JEG-3) | Potency (OV90) | Potency (PA-1) | Potency (SKOV3) | Potency (Tov-21-G) | Potency (Tov112D) | activity, negative = cell killing [1, 6] -6.94% | activity, negative = cell killing [1, 7] -16.8% | activity, negative = cell killing [1, 9] -11.8% | activity, negative = cell killing [1, 8] 0.529%

CCCCC(CC)COC(=O)c1ccccc1O (centres undefined)
inactive: Potency (MCC-13) | Potency (MCC-26) | Potency (MKL-1) | Potency (MKL-2) | outcome (NIH3T3) | Potency (UISO) | Potency (WaGa) | Potency (C33A) | Potency (CAOV3) | Potency (CASKI) | Potency (Es-2) | Potency (HeLa) | Potency (Hek293T) | Potency (JEG-3) | Potency (OV90) | Potency (PA-1) | Potency (SKOV3) | Potency (Tov-21-G) | Potency (Tov112D) | activity, negative = cell killing [1, 6] -9.83% | activity, negative = cell killing [1, 7] -3.06% | activity, negative = cell killing [1, 8] 2.02%

CN(N=O)C(=O)N[C@@H]1[C@@H](O)[C@H](O)[C@@H](CO)O[C@@H]1O
inactive: Potency (MCC-13) | Potency (MCC-26) | Potency (MKL-1) | Potency (MKL-2) | outcome (NIH3T3) | Potency (UISO) | Potency (WaGa) | Potency (C33A) | Potency (CAOV3) | Potency (CASKI) | Potency (Es-2) | Potency (HeLa) | Potency (Hek293T) | Potency (JEG-3) | Potency (OV90) | Potency (PA-1) | Potency (Tov-21-G) | Potency (Tov112D) | activity, negative = cell killing [1, 2] -1.98% | activity, negative = cell killing [1, 3] -12% | activity, negative = cell killing [1, 4] 1.48% | activity, negative = cell killing [1, 5] -15.9%

O=c1[nH]c(=O)c2[nH]c(=O)[nH]c2[nH]1
inactive: activity change, negative = cytotoxicity (MCC-13) -1.19% [at 9.22 µM] | activity change, negative = cytotoxicity (MCC-26) -17% [at 9.22 µM] | activity change, negative = cytotoxicity (MKL-1) -12.1% [at 9.22 µM] | activity change, negative = cytotoxicity (MKL-2) 7.3% [at 9.22 µM] | outcome (NIH3T3) inactive [at 9.27 µM] | activity change, negative = cytotoxicity (UISO) -5.4% [at 9.22 µM] | activity change, negative = cytotoxicity (WaGa) -8.78% [at 9.22 µM] | activity change, negative = cytotoxicity (C33A) -3.59% [at 11.6 µM] | activity change, negative = cytotoxicity (CAOV3) 6.78% [at 11.6 µM] | activity change, negative = cytotoxicity (CASKI) -0.141% [at 11.6 µM] | activity change, negative = cytotoxicity (Es-2) -0.66% [at 11.6 µM] | activity change, negative = cytotoxicity (HeLa) 4.95% [at 11.6 µM] | activity change, negative = cytotoxicity (Hek293T) 6.53% [at 11.6 µM] | activity change, negative = cytotoxicity (JEG-3) 3.26% [at 11.6 µM] | activity change, negative = cytotoxicity (OV90) 21.7% [at 11.6 µM] | activity change, negative = cytotoxicity (PA-1) 8.45% [at 11.6 µM] | activity change, negative = cytotoxicity (SKOV3) -14.3% [at 11.6 µM] | activity change, negative = cytotoxicity (Tov-21-G) 19.2% [at 11.6 µM] | activity change, negative = cytotoxicity (Tov112D) -0.835% [at 11.6 µM] | activity, negative = cell killing [1, 6] -17.6% and -20.9% | activity, negative = cell killing [1, 7] 16.7% and -10.4% | activity, negative = cell killing [1, 9] -18.4% and -8.7% | activity, negative = cell killing [1, 8] -21% and -10.6%

CC1(C)S[C@@H]2[C@H](NC(=O)Cc3ccccc3)C(=O)N2[C@H]1C(=O)O (tested in a mixture with another compound)
inactive: Potency (MCC-13) | Potency (MCC-26) | Potency (MKL-1) | Potency (MKL-2) | outcome (NIH3T3) | Potency (UISO) | Potency (WaGa) | Potency (C33A) | Potency (CASKI) | Potency (Es-2) | Potency (HeLa) | Potency (Hek293T) | Potency (JEG-3) | Potency (OV90) | Potency (PA-1) | Potency (SKOV3) | Potency (Tov-21-G) | Potency (Tov112D) | activity, negative = cell killing [1, 6] -3.74% | activity, negative = cell killing [1, 7] -13.1% | activity, negative = cell killing [1, 9] -22.7% | activity, negative = cell killing [1, 8] -9.44%
